From PubChem BioAssay (NCI)
This is part of a sample that, as a whole, favours compounds with a hit. Of some 83,000 tested, about 20% had one in any assay.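 Plates (96-well) were seeded with cells, treated with compound at one concentration, and incubated for 48 hours before percent growth was determined.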 Values without a mark were called inactive. Active and inactive are the calls of the source. The calls were made as follows: active = growth percent below 10; inactive = the rest.

How the values were obtained:
Experiment in all cases: NCI-60 one-dose screen, 48 h (100 = growth as untreated, 0 = no growth, -100 = all killed)
[1] = tested on: SK-MEL-2 melanoma; conditions: 10 µM unless noted
[2] = tested on: EKVX NSCLC; conditions: 10 µM unless noted
[3] = tested on: SN12C renal; conditions: 10 µM unless noted
[4] = tested on: UO-31 renal; conditions: 10 µM unless noted
[5] = tested on: TK-10 renal; conditions: 10 µM unless noted
[6] = tested on: ACHN renal; conditions: 10 µM unless noted
[7] = tested on: CAKI-1 renal; conditions: 10 µM
[8] = tested on: A498 renal; conditions: 10 µM unless noted
[9] = tested on: CCRF-CEM leukemia; conditions: 10 µM unless noted
[10] = tested on: MOLT-4 leukemia; conditions: 10 µM unless noted
[11] = tested on: SR leukemia; conditions: 10 µM unless noted
[12] = tested on: RPMI-8226 leukemia; conditions: 10 µM unless noted
[13] = tested on: OVCAR-8 ovarian; conditions: 10 µM unless noted
[14] = tested on: OVCAR-5 ovarian; conditions: 10 µM unless noted
[15] = tested on: OVCAR-4 ovarian; conditions: 10 µM unless noted
[16] = tested on: SK-OV-3 ovarian; conditions: 10 µM unless noted
[17] = tested on: IGROV1 ovarian; conditions: 10 µM unless noted
[18] = tested on: OVCAR-3 ovarian; conditions: 10 µM unless noted
[19] = tested on: HS 578T breast; conditions: 10 µM unless noted
[20] = tested on: NCI/ADR-RES ovarian; conditions: 10 µM unless noted

SMILES: COc1ccc(N2CCN(C(=O)CSc3ccc(-c4nc5cc(C)c(C)cc5[nH]4)cn3)CC2)cc1
- growth [1]: 87.1%
- growth [2]: 53.3%
- growth [3]: 83.2%
- growth [4]: 65.1%
- growth [5]: 101%
- growth [6]: 77.5%
- growth [7]: 73.4%
- growth [8]: 90.9%
- growth [9]: 18.4%
- growth [10]: 6.92% (active)
- growth [11]: 43.6%
- growth [12]: 17.1%
- growth [13]: 56.4%
- growth [14]: 93.5%
- growth [15]: 37.6%
- growth [16]: 94.6%
- growth [17]: 68.2%
- growth [18]: 80.4%
- growth [19]: 94.8%
- growth [20]: 49.3%

SMILES: O=C(O)c1ccc(-n2cc(CNc3ccc(F)cc3)c(-c3ccc(C(F)(F)F)cc3)n2)cc1
- growth [1]: 110%
- growth [2]: 74.4%
- growth [3]: 94.4%
- growth [4]: 67.2%
- growth [5]: 110%
- growth [6]: 76.6%
- growth [7]: 76.2%
- growth [8]: 90.3%
- growth [9]: 81.9%
- growth [10]: 81%
- growth [11]: 109%
- growth [12]: 86.5%
- growth [13]: 71.8%
- growth [14]: 106%
- growth [15]: 86.8%
- growth [16]: 95.2%
- growth [17]: 95%
- growth [18]: 84.1%
- growth [19]: 88.8%
- growth [20]: 87%

SMILES: COc1ccc(/C=N/Nc2nc(N/N=C/c3ccc(OC)cc3O)nc(N3CCOCC3)n2)c(O)c1
- growth [1]: 82.6%
- growth [2]: 46.6%
- growth [3]: 75.1%
- growth [4]: 11.2%
- growth [5]: 78.1%
- growth [6]: 27.9%
- growth [7]: 37.9%
- growth [8]: 66.8%
- growth [9]: 27.1%
- growth [10]: 35.3%
- growth [11]: 27.4%
- growth [12]: 41.7%
- growth [13]: 69.1%
- growth [14]: 68.1%
- growth [15]: 63.1%
- growth [16]: 89.1%
- growth [17]: 51.1%
- growth [18]: 19.1%
- growth [19]: 77.7%
- growth [20]: 23.1%

SMILES: NC(=O)c1c(NC(=O)c2cccc(C(F)(F)F)c2F)sc2c1CCC(=O)C2
- growth [1]: 102%
- growth [2]: 40.8%
- growth [3]: 27.2%
- growth [4]: -7.62% (active)
- growth [5]: 29.8%
- growth [6]: 6.7% (active)
- growth [7]: -8.99% (active)
- growth [8]: 70.9%
- growth [9]: 11.7%
- growth [10]: 13.5%
- growth [11]: 18.7%
- growth [12]: -5.06% (active)
- growth [13]: 18.3%
- growth [14]: 15.6%
- growth [15]: 6.91% (active)
- growth [16]: 77.2%
- growth [17]: 23.7%
- growth [18]: 11.6%
- growth [19]: 33.9%
- growth [20]: 11%

SMILES: O=C(CN1C(=O)S/C(=C\c2ccccc2)C1=O)Nc1ccc(C(=O)/C=C/c2cc3ccccc3nc2Cl)cc1
- growth [1]: 83.1%
- growth [2]: 65.3%
- growth [3]: 91.2%
- growth [4]: 57.7%
- growth [5]: 84.9%
- growth [6]: 83%
- growth [7]: 64.1%
- growth [8]: 86%
- growth [9]: 77.2%
- growth [10]: 51.4%
- growth [11]: 42.4%
- growth [12]: 26.2%
- growth [13]: 81.9%
- growth [14]: 99.5%
- growth [15]: 41.9%
- growth [16]: 82.5%
- growth [17]: 80.4%
- growth [18]: 85.6%
- growth [19]: 96.1%
- growth [20]: 88.8%

SMILES: Oc1ccc(CSc2nnc(-c3ccncc3)o2)c2cccnc12
- growth [1]: 8.88% (active)
- growth [2]: 47.6%
- growth [3]: 7.4% (active)
- growth [4]: 12.4%
- growth [5]: 34.6%
- growth [6]: 40.5%
- growth [7]: 7.09% (active)
- growth [8]: 9.33% (active)
- growth [9]: 26%
- growth [10]: 25.7%
- growth [11]: 50.4%
- growth [12]: 5.35% (active)
- growth [13]: 15.8%
- growth [14]: 35.7%
- growth [15]: 19.7%
- growth [16]: 4.05% (active)
- growth [17]: 22.4%
- growth [18]: 19.8%
- growth [19]: 5.36% (active)
- growth [20]: 58.4%

SMILES: NS(=O)(=O)c1ccc(Nc2nc(N/N=C/c3ccc(C(F)(F)F)cc3)nc(Nc3ccccc3)n2)cc1
- growth [1]: 28.7%
- growth [2]: 53.7%
- growth [3]: 42.9%
- growth [4]: 60.3%
- growth [5]: 64.3%
- growth [6]: 39.6%
- growth [7]: 33.7%
- growth [8]: 39.6%
- growth [9]: 12%
- growth [10]: 9.74% (active)
- growth [11]: 7.13% (active)
- growth [12]: -5.16% (active)
- growth [13]: 33%
- growth [14]: 67.5%
- growth [15]: 40.9%
- growth [16]: 55.5%
- growth [17]: 31.2%
- growth [18]: 11.7%
- growth [19]: 8.82% (active)
- growth [20]: 87.4%

SMILES: CS(=O)(=O)c1ccc(-c2nn(-c3ccccc3)cc2/C=C/C(=O)c2ccc(Br)cc2)cc1
- growth [1]: 103%
- growth [2]: 87.5%
- growth [3]: 88.1%
- growth [4]: 79.6%
- growth [5]: 107%
- growth [6]: 94%
- growth [7]: 84.6%
- growth [8]: 84.1%
- growth [9]: 41.8%
- growth [10]: 60.6%
- growth [11]: 59.6%
- growth [12]: 32.8%
- growth [13]: 93.6%
- growth [14]: 101%
- growth [15]: 90.6%
- growth [16]: 107%
- growth [17]: 95%
- growth [18]: 70.3%
- growth [19]: 117%
- growth [20]: 85.2%

SMILES: NCCN1CCN(c2nc(-c3ccccc3)nc3nc(-c4ccccc4)oc23)CC1
- growth [1]: 102%
- growth [2]: 2% (active)
- growth [3]: -79.4% (active)
- growth [4]: -89.2% (active)
- growth [5]: -28.7% (active)
- growth [6]: -95.4% (active)
- growth [7]: -90.1% (active)
- growth [8]: 61.7%
- growth [9]: 1.25% (active)
- growth [10]: -0.256% (active)
- growth [11]: 20.7%
- growth [12]: -27.9% (active)
- growth [13]: -16.4% (active)
- growth [14]: -82.9% (active)
- growth [15]: -59.7% (active)
- growth [16]: 100%
- growth [17]: -71.6% (active)
- growth [18]: -78.6% (active)
- growth [19]: 100%
- growth [20]: -45.3% (active)

SMILES: COc1ccccc1N1CCN(C2=NN=C(c3cccc(Cl)c3)c3ccccc3C2)CC1
- growth [1]: 0.738% (active)
- growth [2]: 40.9%
- growth [3]: 21.2%
- growth [4]: 24%
- growth [5]: 27.8%
- growth [6]: 28.5%
- growth [7]: 29.7%
- growth [8]: -16.6% (active)
- growth [9]: 10.1%
- growth [10]: 17.6%
- growth [11]: -15.3% (active)
- growth [12]: 9.68% (active)
- growth [13]: 13%
- growth [14]: 40.4%
- growth [15]: 38.6%
- growth [16]: 13.7%
- growth [17]: 21.4%
- growth [18]: -31.2% (active)
- growth [19]: 18.9%
- growth [20]: 10.7%

SMILES: CCCC(=O)NC(c1cccnc1)c1cc(C(C)=O)c2cccnc2c1O (stereo not given)
- growth [1]: 62.8%
- growth [2]: 22.3%
- growth [3]: 43.9%
- growth [4]: 13.6%
- growth [5]: 39.1%
- growth [6]: 14.5%
- growth [7]: 20.5%
- growth [8]: 56.6%
- growth [9]: 20.8%
- growth [10]: 25.1%
- growth [11]: 52.5%
- growth [12]: 38.2%
- growth [13]: 21.7%
- growth [14]: 40%
- growth [15]: 19.6%
- growth [16]: 31.9%
- growth [17]: 36.7%
- growth [18]: 17.1%
- growth [19]: 69.6%
- growth [20]: 30.4%

SMILES: N#Cc1c(-c2cccs2)cc(-c2cnccn2)nc1SCC(=O)NNC(=S)Nc1ccc(F)cc1
- growth [1]: 123%
- growth [2]: 103%
- growth [3]: 100%
- growth [4]: 79%
- growth [5]: 108%
- growth [6]: 104%
- growth [7]: 99.1%
- growth [8]: 118%
- growth [9]: 93.6%
- growth [10]: 94.9%
- growth [11]: 85.1%
- growth [12]: 105%
- growth [13]: 104%
- growth [14]: 109%
- growth [15]: 96.3%
- growth [16]: 121%
- growth [17]: 106%
- growth [18]: 122%
- growth [19]: 109%
- growth [20]: 106%

SMILES: Cc1ccc(NC(=O)c2ccc(CN3CCN(C)CC3)c(I)c2)cc1Oc1ccc(-c2[nH]nc3ncnc(N)c23)cc1
- growth [1]: 86.4%
- growth [2]: 100%
- growth [3]: 90%
- growth [4]: 75.8%
- growth [5]: 114%
- growth [6]: 76.9%
- growth [7]: 89.9%
- growth [8]: 103%
- growth [9]: 3.41% (active)
- growth [10]: 11.3%
- growth [11]: 4.76% (active)
- growth [12]: -3.29% (active)
- growth [13]: 91.8%
- growth [14]: 95.8%
- growth [15]: 96.1%
- growth [16]: 109%
- growth [17]: 88%
- growth [18]: 102%
- growth [19]: 66.2%
- growth [20]: 44.5%

SMILES: O=C(Nc1cc(F)cc2cccnc12)c1cnc(N2CCOCC2)cn1
- growth [1]: 96%
- growth [2]: 63.6%
- growth [3]: 83.5%
- growth [4]: 46.1%
- growth [5]: 61.6%
- growth [6]: 34.8%
- growth [7]: 64.9%
- growth [8]: 86.6%
- growth [9]: 28.6%
- growth [10]: 29.7%
- growth [11]: 38.5%
- growth [12]: 70.5%
- growth [13]: 79.4%
- growth [14]: 65.6%
- growth [15]: 17.9%
- growth [16]: 95.2%
- growth [17]: 25.5%
- growth [18]: 9.55% (active)
- growth [19]: 98.3%
- growth [20]: 78.2%

SMILES: Cc1ccc(NC(=O)c2cccc(CN3CCN(C)CC3)c2)cc1Oc1ccc(-c2[nH]nc3ncnc(N)c23)cc1
- growth [1]: 73.8%
- growth [2]: 97.5%
- growth [3]: 80%
- growth [4]: 93.3%
- growth [5]: 93.5%
- growth [6]: 92.6%
- growth [7]: 59.3%
- growth [8]: 89.2%
- growth [9]: 47%
- growth [10]: 0.353% (active)
- growth [11]: 6.56% (active)
- growth [12]: 48.7%
- growth [13]: 83.1%
- growth [14]: 80.8%
- growth [15]: 81.9%
- growth [16]: 78.8%
- growth [17]: 63.3%
- growth [18]: 79.6%
- growth [19]: 64.2%
- growth [20]: 101%
